Values joined by “and” are separate entries in the source; they are usually repeats but may differ in a detail not shown here. Equal entries are not always repeated. Records with an inconclusive call do not appear. Active and inactive are the calls of the source.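 Rule for the calls, unless noted: active = percent response above 42, roughly 3 SD of non-fluorescent test compounds; inactive = the rest.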
How the values were obtained:
[1] = yeast TOR pathway RPL19A-GFP modulators, primary screen, cell-based, S. cerevisiae, multiplex flow cytometry (AID 1862; in the data active = percent of DMSO control GFP below about 86%;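 note: lower values mimic rapamycin by blocking the RPL19A rise seen in DMSO cells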); conditions: S. cerevisiae RPL19A-GFP strain, flow cytometry fluorescence, 3 h; at 10 µM; stronger effect = lower value
[2] = modulators of MEP2-GFP levels in yeast, primary screen, S. cerevisiae, multiplex flow cytometry (AID 1867;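 active = GFP response, as percent of the DMSO control, above the screen-wide mean plus 3 SD, about 139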;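 note: median GFP channel fluorescence of barcode-gated MEP2-GFP cells measured by flow cytometry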); conditions: S. cerevisiae MEP2-GFP strain, 3 h, at 10 µM, stronger effect = higher value, 100% means same as DMSO wells
[3] = modulators of CIT2-GFP expression in yeast, primary screen, S. cerevisiae, GFP fusion, multiplex flow cytometry (AID 1870;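 active = percent response above a set limit, the screen-wide mean plus 3 SD, cut at about 130% in these data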;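 note: barcoded CIT2-GFP strain pooled with four other GFP strains with rapamycin as positive control; median GFP fluorescence per well over plate mean of DMSO wells so 100% = DMSO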); conditions: 3 h, at 10 µM, stronger effect = higher value
[4] = modulators of LAP4-GFP expression in yeast, primary screen, S. cerevisiae, multiplex flow cytometry (AID 1873;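 active = GFP signal, as percent of the solvent control, above the screen mean plus 3 SD, about 149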); conditions: 3 h, at 10 µM, stronger effect = higher value
[5] = modulators of AGP1-GFP expression in yeast TOR pathway, primary screen, cell-based, multiplex flow cytometry, S. cerevisiae (AID 1887;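 active = GFP signal above the screen-wide mean plus 3 SD, that is over about 124.5% of the solvent control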;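 note: AGP1-GFP fusion strain of S. cerevisiae within a five-strain barcoded multiplex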); conditions: 3 h, at 10 µM, stronger effect = higher value
[6] = inhibitors of CD8+ T cell-vesicle binding, pilot screen, LFA-1/ICAM-1 modulator project, MLPCN validation set, flow cytometry (AID 2523;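 active = response below a set limit, under 55% cells CD8-positive and vesicle-bound, and CD8 cells' 90th-percentile brightness under 279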;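 for vesicle binding response: mean PE anti-B7-1 fluorescence of CD8+ cells relative to row control; 100% = QL9-loaded vesicles with DMSO vehicle in the same plate row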); conditions: 2C mouse CD8+ T cells, at 7 µM, stronger effect = lower value; double positive events: measured here: CD8+/vesicle+ event percentage
[7] = biological target: Integrin beta-1 (Homo sapiens) + Integrin alpha-4 (Homo sapiens) (UniProt P13612+P05556); assay: inhibition of HUTS-21 binding to VLA-4, pilot screen, VLA-4 allosteric modulator project, U937 cells, HUTS-21 mAb, flow cytometry, validation set (AID 2674;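 active = inhibition above 50%, about 3 SD of the validation set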;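 note: antibody binding induced by the VLA-4 ligand LDV present at three times its Kd; 0% = LDV ligand with antibody and no compound and 100% = antibody without LDV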); conditions: HUTS-21 LIBS mAb binding, at 6.7 µM, stronger effect = higher value, binding induced by LDV ligand
Chain of Integrin beta-1 (Homo sapiens) + Integrin alpha-4 (Homo sapiens) (P05556 whole entry, looked up): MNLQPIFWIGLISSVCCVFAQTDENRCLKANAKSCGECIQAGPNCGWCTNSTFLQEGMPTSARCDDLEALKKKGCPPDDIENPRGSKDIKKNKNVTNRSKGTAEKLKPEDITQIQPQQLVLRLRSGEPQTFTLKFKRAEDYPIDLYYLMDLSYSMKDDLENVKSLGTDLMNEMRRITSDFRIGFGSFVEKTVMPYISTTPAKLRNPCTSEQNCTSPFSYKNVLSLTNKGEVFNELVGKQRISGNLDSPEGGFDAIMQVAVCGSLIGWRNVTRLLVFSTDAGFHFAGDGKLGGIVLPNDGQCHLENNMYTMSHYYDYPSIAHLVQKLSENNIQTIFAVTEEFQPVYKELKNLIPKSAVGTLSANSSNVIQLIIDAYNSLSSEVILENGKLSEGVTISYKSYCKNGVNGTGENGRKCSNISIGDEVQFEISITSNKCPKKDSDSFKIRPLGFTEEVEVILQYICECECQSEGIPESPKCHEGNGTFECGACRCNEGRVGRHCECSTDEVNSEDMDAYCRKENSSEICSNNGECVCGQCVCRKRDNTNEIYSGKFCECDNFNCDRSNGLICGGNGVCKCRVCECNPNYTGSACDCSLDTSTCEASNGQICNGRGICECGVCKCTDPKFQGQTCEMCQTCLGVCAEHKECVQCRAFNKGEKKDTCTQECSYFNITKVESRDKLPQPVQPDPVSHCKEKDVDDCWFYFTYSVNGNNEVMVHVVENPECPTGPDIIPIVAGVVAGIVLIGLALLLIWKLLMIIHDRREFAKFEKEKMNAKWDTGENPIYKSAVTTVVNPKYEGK
Chain of Integrin beta-1 (Homo sapiens) + Integrin alpha-4 (Homo sapiens) (P13612 whole entry, looked up): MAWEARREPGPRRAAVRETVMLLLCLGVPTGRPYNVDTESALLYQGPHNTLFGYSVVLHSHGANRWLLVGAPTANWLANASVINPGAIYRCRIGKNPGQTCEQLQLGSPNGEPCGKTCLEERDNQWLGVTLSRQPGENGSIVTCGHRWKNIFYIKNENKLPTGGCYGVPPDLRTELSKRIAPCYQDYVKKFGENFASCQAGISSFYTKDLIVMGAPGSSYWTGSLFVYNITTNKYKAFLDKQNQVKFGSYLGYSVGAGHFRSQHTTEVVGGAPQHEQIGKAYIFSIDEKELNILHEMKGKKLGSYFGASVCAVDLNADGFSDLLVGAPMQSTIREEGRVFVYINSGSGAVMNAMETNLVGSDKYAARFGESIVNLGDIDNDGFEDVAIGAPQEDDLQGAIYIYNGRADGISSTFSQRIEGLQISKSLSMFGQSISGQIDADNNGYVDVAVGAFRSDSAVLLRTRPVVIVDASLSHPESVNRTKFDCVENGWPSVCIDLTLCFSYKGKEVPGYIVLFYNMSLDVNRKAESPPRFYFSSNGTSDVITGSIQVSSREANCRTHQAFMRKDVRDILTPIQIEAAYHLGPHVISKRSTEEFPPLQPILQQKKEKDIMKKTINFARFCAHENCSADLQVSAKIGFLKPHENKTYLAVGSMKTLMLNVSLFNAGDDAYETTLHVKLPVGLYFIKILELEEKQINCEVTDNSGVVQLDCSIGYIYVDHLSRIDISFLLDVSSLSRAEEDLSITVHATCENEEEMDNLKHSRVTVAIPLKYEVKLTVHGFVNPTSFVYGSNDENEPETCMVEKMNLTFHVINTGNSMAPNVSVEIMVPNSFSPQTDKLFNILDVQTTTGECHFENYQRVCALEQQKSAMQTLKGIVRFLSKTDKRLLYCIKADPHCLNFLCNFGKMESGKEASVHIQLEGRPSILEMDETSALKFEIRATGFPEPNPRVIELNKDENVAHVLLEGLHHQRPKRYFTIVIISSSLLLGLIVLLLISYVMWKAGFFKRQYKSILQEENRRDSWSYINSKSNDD

[8] = superoxide lowering in aged yeast cells, pilot screen, validation compound set (AID 2706;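 active = superoxide response below 65% of plate, a cut near 3 SD across the whole screen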;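 note: yeast exposed to compound for one week at 30 degrees C before staining; 100% = mean of all compound wells on the same plate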); conditions: S. cerevisiae aging, superoxide DHE fluorescence; at 10 µM; stronger effect = lower value
[9] = biological target: Beta-adrenergic receptor kinase 1 (Homo sapiens) (UniProt P25098); assay: GRK2 binders displacing RNA aptamer, biochemical, validation, human GRK2, bead flow cytometry (AID 488806;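 active = aptamer binding inhibition above 30%, about 3 SD of noise from non-fluorescent compounds; inactive = inhibition at or below 30%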); conditions: bead-bound GRK2, FAM-aptamer displacement, at 10 µM, stronger effect = higher value
Chain of Beta-adrenergic receptor kinase 1 (Homo sapiens) (P25098 whole entry, looked up): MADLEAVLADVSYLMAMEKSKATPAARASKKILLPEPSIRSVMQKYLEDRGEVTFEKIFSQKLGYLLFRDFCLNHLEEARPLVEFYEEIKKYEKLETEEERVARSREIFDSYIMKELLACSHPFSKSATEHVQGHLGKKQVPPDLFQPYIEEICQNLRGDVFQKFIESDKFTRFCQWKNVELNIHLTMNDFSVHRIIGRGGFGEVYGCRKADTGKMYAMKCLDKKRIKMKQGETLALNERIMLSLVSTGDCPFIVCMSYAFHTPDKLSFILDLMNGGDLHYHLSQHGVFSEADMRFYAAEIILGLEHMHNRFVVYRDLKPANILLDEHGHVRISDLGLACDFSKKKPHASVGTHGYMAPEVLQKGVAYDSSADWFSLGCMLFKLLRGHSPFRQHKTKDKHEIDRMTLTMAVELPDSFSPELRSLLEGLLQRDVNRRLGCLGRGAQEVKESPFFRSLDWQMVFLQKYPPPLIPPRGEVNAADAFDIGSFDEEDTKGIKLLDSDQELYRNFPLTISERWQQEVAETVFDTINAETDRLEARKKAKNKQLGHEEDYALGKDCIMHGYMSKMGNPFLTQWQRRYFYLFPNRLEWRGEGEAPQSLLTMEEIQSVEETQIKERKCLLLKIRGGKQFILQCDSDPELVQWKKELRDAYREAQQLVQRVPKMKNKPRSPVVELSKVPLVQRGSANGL

[10] = biological target: Beta-2 adrenergic receptor (Homo sapiens) (UniProt P07550); assay: beta2AR agonists driving receptor internalization, pilot screen, cell-based, FAP fluorogen, flow cytometry, validation set (AID 504459); conditions: Am2.2-beta2AR cells, FAP surface receptor flow cytometry; at 10 µM; stronger effect = higher value;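 note: agonist-driven loss of surface beta2AR via internalization measured by FAP dye flow cytometry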
Chain of Beta-2 adrenergic receptor (Homo sapiens) (P07550 whole entry, looked up): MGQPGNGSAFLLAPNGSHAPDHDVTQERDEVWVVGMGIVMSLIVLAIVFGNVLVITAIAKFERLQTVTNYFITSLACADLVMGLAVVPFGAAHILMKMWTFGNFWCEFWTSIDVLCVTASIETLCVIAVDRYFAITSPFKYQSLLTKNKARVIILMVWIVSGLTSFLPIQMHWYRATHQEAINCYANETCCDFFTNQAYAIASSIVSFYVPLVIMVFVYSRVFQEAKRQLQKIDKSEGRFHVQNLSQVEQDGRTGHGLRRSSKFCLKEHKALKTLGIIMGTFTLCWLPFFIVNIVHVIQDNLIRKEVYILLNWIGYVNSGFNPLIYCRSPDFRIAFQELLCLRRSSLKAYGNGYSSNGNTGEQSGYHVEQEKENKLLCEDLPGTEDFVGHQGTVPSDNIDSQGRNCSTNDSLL

[11] = biological target: AP-2 complex subunit beta (Homo sapiens) (UniProt P63010); assay: inhibitors of arrestin peptide binding to AP2, pilot screen, biochemical, validation set, GST-AP2 beads, flow cytometry (AID 504541;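 active = inhibition above 54%, about 3 SD of non-fluorescent compounds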;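 note: AP2 carries R879A mutation and is captured from E. coli lysate; bead-bound FITC arrestin peptide fluorescence measuring arrestin peptide binding to AP2; 0% = DMSO wells and 100% = excess unlabeled arrestin peptide control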); conditions: FITC arrestin peptide, at 10 µM, stronger effect = higher value, AP2 beta2 appendage fragment, R879A mutant
Chain of AP-2 complex subunit beta (Homo sapiens) (P63010 whole entry, looked up, the tested form may be a part, one chain of several): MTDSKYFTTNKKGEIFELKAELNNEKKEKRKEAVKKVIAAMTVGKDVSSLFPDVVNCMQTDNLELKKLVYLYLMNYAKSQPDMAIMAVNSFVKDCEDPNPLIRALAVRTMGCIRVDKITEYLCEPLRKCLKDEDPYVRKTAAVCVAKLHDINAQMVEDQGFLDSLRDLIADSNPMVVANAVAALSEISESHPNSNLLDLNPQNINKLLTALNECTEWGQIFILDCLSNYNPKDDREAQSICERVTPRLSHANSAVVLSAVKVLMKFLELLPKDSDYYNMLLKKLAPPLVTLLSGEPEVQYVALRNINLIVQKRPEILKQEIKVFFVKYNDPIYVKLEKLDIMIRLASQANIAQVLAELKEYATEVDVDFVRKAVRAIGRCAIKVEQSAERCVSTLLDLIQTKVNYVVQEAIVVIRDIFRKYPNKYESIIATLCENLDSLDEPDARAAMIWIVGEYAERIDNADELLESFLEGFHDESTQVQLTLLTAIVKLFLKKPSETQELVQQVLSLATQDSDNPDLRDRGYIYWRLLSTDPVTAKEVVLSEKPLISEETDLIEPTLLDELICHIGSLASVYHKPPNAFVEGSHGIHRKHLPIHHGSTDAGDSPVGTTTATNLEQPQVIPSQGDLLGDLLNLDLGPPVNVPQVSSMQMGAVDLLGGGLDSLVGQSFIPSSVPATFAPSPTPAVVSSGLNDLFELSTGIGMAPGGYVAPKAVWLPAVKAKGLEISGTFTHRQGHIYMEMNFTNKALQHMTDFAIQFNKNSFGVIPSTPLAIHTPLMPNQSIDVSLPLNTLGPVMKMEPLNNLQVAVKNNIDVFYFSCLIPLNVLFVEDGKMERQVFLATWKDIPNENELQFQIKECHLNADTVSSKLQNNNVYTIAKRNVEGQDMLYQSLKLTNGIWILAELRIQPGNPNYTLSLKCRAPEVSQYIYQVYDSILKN

[12] = yeast V-ATPase proton transport modulators, S. cerevisiae, pHLuorin, HTS validation (AID 504600; in the data active = response above about 15%;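 note: plate controls were DMSO for no effect and reference compound for full effect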); conditions: S. cerevisiae pHLuorin cytosolic pH, at 10 µM, stronger effect = higher value
[13] = tested on: anti-desmoglein-3 scFv antibody binding to human DSG3; assay: inhibitors of anti-DSG3 scFv binding to DSG3, pilot screen, biochemical, validation compound set, bead-based, flow cytometry (AID 588368;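 active = binding below the plate cutoff, the plate median minus 3 SD, with a reading above zero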;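 note: signal is the median channel fluorescence of bead-bound GFP antibody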); conditions: Protein G beads, DSG3-Fc, scFv-GFP binding, at 10 µM, stronger effect = lower value
[14] = inhibitors of fungal efflux pumps CDR1, CDR2, MDR1, pilot screen, validation compound set, multiplex, phenotypic (AID 588506;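 active = efflux inhibition above 0.42, the validation set average plus 4 SD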;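 note: Nile Red retained in cells so higher fluorescence means more efflux inhibition; 0 = negative control wells and 1 = enniatin B 25 µM full block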); conditions: S. cerevisiae pump-expressing triplex, Nile Red efflux flow cytometry; at 10 µM; stronger effect = higher value; the pumps come from Candida albicans
[15] = biological target: ATP-binding cassette sub-family B member 6 (Homo sapiens) (UniProt Q9NP58); assay: ABCB6 transporter inhibitors, pilot screen, K562-ABCB6 cells, flow cytometry, validation set (AID 588550;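 active = inhibition above the screen-wide mean plus 3 SD, about 51%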;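 note: 0% = DMSO wells and 100% = benzethonium chloride 70 µM positive control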); conditions: K562-ABCB6 porphyrin accumulation, 1 h, at 10 µM, stronger effect = higher value
Chain of ATP-binding cassette sub-family B member 6 (Homo sapiens) (Q9NP58 whole entry, looked up): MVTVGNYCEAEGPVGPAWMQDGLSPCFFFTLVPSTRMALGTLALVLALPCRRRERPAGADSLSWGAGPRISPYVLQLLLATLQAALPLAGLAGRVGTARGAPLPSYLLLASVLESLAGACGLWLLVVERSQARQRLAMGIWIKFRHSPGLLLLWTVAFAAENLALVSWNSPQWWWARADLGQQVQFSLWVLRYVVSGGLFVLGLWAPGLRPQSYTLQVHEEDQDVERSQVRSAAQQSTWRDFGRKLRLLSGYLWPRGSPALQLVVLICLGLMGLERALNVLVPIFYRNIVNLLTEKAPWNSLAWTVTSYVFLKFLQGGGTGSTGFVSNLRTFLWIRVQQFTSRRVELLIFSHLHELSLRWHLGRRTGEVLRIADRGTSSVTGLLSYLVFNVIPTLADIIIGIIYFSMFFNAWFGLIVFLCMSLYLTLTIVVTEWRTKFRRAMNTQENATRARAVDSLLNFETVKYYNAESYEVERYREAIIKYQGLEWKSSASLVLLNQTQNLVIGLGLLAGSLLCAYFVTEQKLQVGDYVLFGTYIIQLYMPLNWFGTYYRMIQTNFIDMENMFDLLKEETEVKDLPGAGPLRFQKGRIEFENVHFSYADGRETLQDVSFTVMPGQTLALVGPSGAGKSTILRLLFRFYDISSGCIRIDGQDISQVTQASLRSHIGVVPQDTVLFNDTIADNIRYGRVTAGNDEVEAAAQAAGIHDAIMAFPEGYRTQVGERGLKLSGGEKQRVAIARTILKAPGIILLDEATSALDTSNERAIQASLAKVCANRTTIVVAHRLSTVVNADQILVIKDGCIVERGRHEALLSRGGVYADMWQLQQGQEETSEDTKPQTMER

[16] = promoters of myeloid differentiation in arrested cells, primary screen, cell-based, GFP/MAC1 double positive, flow cytometry, validation set (AID 588685;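 active = differentiation response of at least 50%, scaled between solvent and reference control, from cells with both markers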;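 note: compound exposure lasts four days before antibody staining and flow analysis; 0% = DMSO wells and 100% = 5 µM fulvestrant positive control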); conditions: ER-HoxA9 marrow cells, stronger effect = higher value, normalized: vehicle 0, fulvestrant 100

| SMILES | percent of DMSO control GFP [1] | GFP response vs DMSO [2] | percent response of DMSO control [3] | GFP response vs DMSO [4] | GFP response, % of DMSO [5] | double positive events [6] | vesicle binding response [6] | inhibition [7] | superoxide response (% of plate) [8] | aptamer binding inhibition [9] | response [10] | inhibition [11] | response [12] | binding (% of control) [13] | efflux inhibition (fraction of control) [14] | inhibition [15] | differentiation response [16] |
| --- | --- | --- | --- | --- | --- | --- | --- | --- | --- | --- | --- | --- | --- | --- | --- | --- | --- |
| OCCN(CCO)c1nc(N2CCCCC2)c2nc(N(CCO)CCO)nc(N3CCCCC3)c2n1 | 105% (inactive) | 102% (inactive) | 100% (inactive) | 107% (inactive) | 108% (inactive) | 62.5% | 175% (inactive) | -9.63% (inactive) | 98% (inactive) | 3% (inactive) | 7.65% (inactive) | 18.6% (inactive) | 15.4% (active) | 106% (inactive) | 0.08 (inactive) | -6% (inactive) | -7.94% (inactive) |
| CN1[C@@H]2CC(OC(=O)[C@H](CO)c3ccccc3)C[C@H]1[C@@H]1O[C@@H]12 (stereo partly specified) | 107% (inactive) and 99.1% (inactive) | 101% (inactive) and 115% (inactive) | 109% (inactive) and 93.9% (inactive) | 109% (inactive) and 117% (inactive) | 114% (inactive) and 103% (inactive) | 62.9% and 62.1% | 177% (inactive) and 215% (inactive) | 0.25% (inactive) and 6.4% (inactive) | 99.8% (inactive) and 101% (inactive) | -1% (inactive) and 3% (inactive) | -2.34% (inactive) and -12.4% (inactive) | 14.7% (inactive) and 37.8% (inactive) | -8.23% (inactive) and -3.95% (inactive) | 101% (inactive) and 98.7% (inactive) | -0.26 (inactive) and -0.1 (inactive) | -10% (inactive) and 4% (inactive) | -3.11% (inactive) and -2.4% (inactive) |
| O=c1c(-c2ccccc2)c(O)c2cccc3c2n1CCC3 | 99.7% (inactive) | 104% (inactive) | 95.7% (inactive) | 132% (inactive) | 103% (inactive) | 61.2% | 186% (inactive) | 1.44% (inactive) | 108% (inactive) | -3% (inactive) | -27.7% (inactive) | -7.94% (inactive) | 0.3% (inactive) | 101% (inactive) | -0.09 (inactive) | 1% (inactive) | -12.9% (inactive) |
| CCOC(=O)[C@H]1O[C@@H]1C(=O)N[C@@H](CC(C)C)C(=O)NCCC(C)C | 91.1% (inactive) | 135% (inactive) | 97.9% (inactive) | 82.5% (inactive) | 91.7% (inactive) | 55.3% | 224% (inactive) | 6.46% (inactive) | 97% (inactive) | 3% (inactive) | -8.75% (inactive) | -3.19% (inactive) | 6.36% (inactive) | 106% (inactive) | 0.05 (inactive) | 7% (inactive) | 0.82% (inactive) |
| CC[C@H](C)C(=O)O[C@H]1C[C@@H](C)C=C2C=C[C@H](C)[C@H](CC[C@@H]3C[C@@H](O)CC(=O)O3)[C@H]21 | 107% (inactive) | 108% (inactive) | 103% (inactive) | 97% (inactive) | 95.8% (inactive) | 64.6% | 126% (inactive) | -5.11% (inactive) | 93.1% (inactive) | 2% (inactive) | 1.87% (inactive) | 49.7% (inactive) | -9.69% (inactive) | 109% (inactive) | 0.28 (inactive) | 0% (inactive) | -11.9% (inactive) |
| COc1ccc(C(C)=O)c2c1OCCO2 | 100% (inactive) | 94.1% (inactive) | 91.9% (inactive) | 88.7% (inactive) | 97.2% (inactive) | 65.9% | 891% (inactive) | -2.53% (inactive) | 97.6% (inactive) | 1% (inactive) | 3.38% (inactive) | 14.1% (inactive) | 0.17% (inactive) | 99.5% (inactive) | -0.07 (inactive) | 11% (inactive) | -1.71% (inactive) |
| O=C(O)c1ccc(C(=O)C(=O)c2ccccc2)cc1 | 104% (inactive) | 98.3% (inactive) | 109% (inactive) | 101% (inactive) | 102% (inactive) | 65.4% | 304% (inactive) | -17.1% (inactive) | 110% (inactive) | 3% (inactive) | 4.67% (inactive) | 1.48% (inactive) | 0.41% (inactive) | 96.6% (inactive) | -0.01 (inactive) | -10% (inactive) | -6.6% (inactive) |
| CN(C)c1ccc(Nc2c3c4c(cccc4n(C)c2=O)C(=O)c2ccccc2-3)cc1 | 99.3% (inactive) | 108% (inactive) | 111% (inactive) | 126% (inactive) | 108% (inactive) | 60.5% | 195% (inactive) | -0.27% (inactive) | 71% (inactive) | 0% (inactive) | -25.2% (inactive) | 16.7% (inactive) | -0.9% (inactive) | 93.8% (inactive) | -0.17 (inactive) | 3% (inactive) | -9.91% (inactive) |

Reference: PubChem BioAssay
